Compound activity as filed in PubChem.
S1P4 antagonist: S1P4 receptor antagonists, primary screen, cell-based; Sphingosine 1-phosphate receptor 4 (Homo sapiens), O95977; S1P4-expressing cells, antagonist mode, reporter read-out; inhibition, % at 4.98 µM; actives 0.26% (n = 220,000); in the data active = inhibition above about 29%
EP2 mod: EP2 receptor modulators, cAMP readout, primary screen, cell-based, HTRF cAMP, PGE2 stimulation | AID 940, 2007 | actives 0.83% (n = 260,000) | induction, % at 25 µM | EP2-expressing cells, cAMP HTRF FRET, PGE2 co-stimulation | Prostaglandin E2 receptor EP2 subtype (Homo sapiens), P43116;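 active = compounds whose cAMP rise, as percent of the full-agonist control response, exceeds 60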;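 note: rat C6 glioma line stably carrying human EP2 under a CMV promoter; the protocol text gives 20 µM as final concentration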
EP2 antag: human EP2 receptor antagonists, primary screen, TR-FRET cAMP, C6 glioma cells; C6 glioma cells expressing human EP2; cells stimulated with saturating PGE2; inhibition, % at 25 µM; AID 1422, 2008; actives 0.52% (n = 260,000); Prostaglandin E2 receptor EP2 subtype (Homo sapiens), P43116;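 active = percent inhibition above 40 after rounding to a whole number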;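 note: rat C6 glioma host cells with rolipram phosphodiesterase inhibitor present; the protocol text gives 20 µM as final concentration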
S1P4 agonist: S1P4 receptor agonists, primary screen, cell-based. AID 1509, 2009. actives 0.35% (n = 220,000). S1P4-expressing cell line, agonist reporter assay. activation, % at 4.98 µM; in the data active = activation above about 11%
S1P3 antag: S1P3 receptor antagonists, primary screen, cell-based | Sphingosine 1-phosphate receptor 3 (Homo sapiens), Q99500 | CHO S1P3 NFAT-BLA reporter, FRET fluorescence, antagonist mode | inhibition, % at 4.98 µM | actives 0.27% (n = 170,000);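 active = inhibition above the plate cutoff, the mean inhibition of test wells on that plate plus 3 SD, cut at about 28% in these data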;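 note: cells challenged with S1P at its EC80 of 0.8 µM; blue over green emission ratio from cleaved BLA substrate after 4 h stimulation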
Target sequence (Q99500 whole entry, looked up): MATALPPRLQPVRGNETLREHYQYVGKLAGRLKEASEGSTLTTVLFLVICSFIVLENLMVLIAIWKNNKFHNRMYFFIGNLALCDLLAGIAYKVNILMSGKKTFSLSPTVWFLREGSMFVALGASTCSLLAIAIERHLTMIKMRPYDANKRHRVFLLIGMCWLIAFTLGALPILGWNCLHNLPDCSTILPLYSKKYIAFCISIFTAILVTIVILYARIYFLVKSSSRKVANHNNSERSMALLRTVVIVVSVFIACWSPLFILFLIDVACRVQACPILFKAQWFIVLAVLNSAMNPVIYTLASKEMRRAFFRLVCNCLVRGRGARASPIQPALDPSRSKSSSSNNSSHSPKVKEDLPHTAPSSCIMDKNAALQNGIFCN
Hits are given with their value; i = inactive; nt = no result given; ! = not active in a repeat. The list is not random: actives were taken first. Their share in the collection is about 2%.

SMILES	S1P4 antagonist	EP2 mod	EP2 antag	S1P4 agonist	S1P3 antag
COc1cccc2c1OCC(C(=O)O)C2 (centres undefined)	i	i	i	i	i
C=C(C)Cn1c(SC)nc2ccccc2c1=O	nt	i	i	nt	nt
CCCC(c1nnnn1C1CCCCC1)N(Cc1ccco1)Cc1cc2cc(CC)ccc2[nH]c1=O (centres undefined)	nt	82.3	i	nt	nt
CC(=O)COC(=O)c1cc(-c2ccc(Br)cc2)nc2ccccc12	nt	i	i	nt	nt
CCOc1ccc2[nH]c(=O)c(CN(Cc3cccs3)C(CC)c3nnnn3C3CCCC3)cc2c1 (centres undefined)	nt	62	i	nt	nt
COc1cccc(C2=NN(C(=O)c3ccccc3)C(O)(C(F)(F)F)C2)c1 (centres undefined)	i	64.5	nt	i	nt
CCOC(=O)c1sc2ncnc(N3CCN(C)CC3)c2c1C	i	i	i	i	i
CC(C)(C)C1CCC(OC(=O)c2cncc(Br)c2)CC1 (centres undefined)	i	i	i	i	i
Clc1ccc2[nH]c3c(N4CCC5(CC4)OCCO5)ncnc3c2c1	i	i	46	i	nt
O=C(/C=C/c1ccccc1)NC1CC2CCCC(C1)N2Cc1cccs1 (centres undefined)	nt	i	49	nt	nt
Cc1cc(=O)oc2c3c4c(cc12)OCCN4CCC3	i	i	i	i	nt
Cc1cc(Cl)nc2ccc(Cc3ccc4nc(Cl)cc(C)c4c3)cc12	i	i	42!	i	i
COc1ccc(-c2cc(-c3ccc(O)cc3)nc(N)c2C#N)cc1OC	i	i	40!	i	i
Cc1sc(NC(=O)c2ccco2)c(CN2CCN(c3ccccn3)CC2)c1C	i	i	i	i	64.5
Cc1cc2c(s1)c1cnn(CC(=O)N3CCCC3)c(=O)c1n2Cc1ccc(F)cc1	nt	i	nt	nt	nt
CCCNC(=O)CN1N=C(c2ccc(OC)cc2)Cn2c(cc3sccc32)C1=O	nt	i	nt	nt	nt
C[C@@]12CC[C@@H]3[C@H](CC=C4C[C@@H](O)CC[C@@]43C)[C@H]1CC[C@H]2N(CCO)CCO	nt	i	49.0	nt	nt
CCCC(c1nnnn1C1CCCCC1)N(Cc1ccco1)Cc1cc2c(C)cc(C)cc2[nH]c1=O (centres undefined)	nt	69.0	i	nt	nt
CC1C/C=C/C=C/C=C/C=C/C(O[C@@H]2O[C@H](C)[C@@H](O)[C@H](N)[C@@H]2O)CC2OC(O)(CC(O)CC3OC3/C=C/C(=O)O1)CC(O)C2C(=O)O (some centres undefined)	i	i	nt	i	i
COCCCNC(=S)N(Cc1cc2cc(C)c(C)cc2[nH]c1=O)C1CCCC1	nt	i	i	nt	nt
CC(=O)Nn1cnc2c(c1=O)C1(CCCC1)Cc1ccccc1-2	i	i	i	i	nt
Oc1c(Cl)cc(C(c2cc(Cl)c(O)c(Cl)c2)C(c2cc(Cl)c(O)c(Cl)c2)c2cc(Cl)c(O)c(Cl)c2)cc1Cl	nt	i	49	nt	nt
O=C1c2ccsc2SCCN1Cc1cccc(Cl)c1	i	61.1	i	i	nt
CCOC(=O)c1c(C)[nH]sc1=S	i	64	nt	i	nt
c1ccc(CNc2nc(-c3cccs3)nc3ccccc23)cc1	i	i	i	i	i
SMILES	S1P4 antagonist	EP2 mod	EP2 antag	S1P4 agonist	S1P3 antag
COc1cc(OC)cc(C(=O)Nc2ccc(-c3nc4ccccc4o3)cc2)c1	i	i	52	i	i
CCCOC(=O)C(C)n1c(-c2ccccc2)nc2ccccc2c1=O (centres undefined)	i	61	i	i	nt
CC(=O)O[C@@H]1CC[C@]2(C)C(=C[C@H]([C@@H]3C=C4C[C@@H](OC(C)=O)CC[C@]4(C)C4=C3[C@@H]3C[C@@H]5O[C@@]6(CC[C@H](C)CO6)[C@@H](C)[C@@H]5[C@@]3(C)CC4)C3=C2CC[C@@]2(C)[C@@H]4[C@@H](C)[C@]5(CC[C@H](C)CO5)O[C@@H]4C[C@H]32)C1	nt	i	40.4	nt	nt
CN1[C@@H]2CC[C@H]1CC(OC(c1ccccc1)c1ccccc1)C2 (some centres undefined)	nt	i	57.5	nt	nt
Oc1cccc2ccc(SSc3ccc4cccc(O)c4n3)nc12	nt	i	106	nt	nt
Cc1cc(C)c2cc(CN(Cc3ccco3)Cc3nnnn3C3CCCCC3)c(=O)[nH]c2c1	nt	68.8	i	nt	nt
C[N+](C)(C)c1cc2c(nn1)Nc1ccccc1S2	nt	i	48.8	nt	nt
Cc1ccccc1CN1CCSc2sccc2C1=O	i	61.6	i	i	i
S=c1[nH]nc(C2CC2)n1Cc1ccccc1	i	i	i	i	i
Cc1ccc(-n2c(SCC(=O)Nc3cccc4ccccc34)nnc2-c2ccncc2)cc1	nt	i	i	nt	nt
Nc1c(C(=O)NCc2cccs2)nnn1CC(=O)Nc1cccc(Cl)c1	i	i	i	i	i
CC(C)CC(=O)Nc1ccc2oc(-c3cccnc3)nc2c1	i	i	i	i	i
CSc1nc(Cc2ccc(Cl)cc2)nc2ccccc12	i	i	i	i	nt
COc1ccc(C2=CC3=C(Br)C(=O)C(C)(O)C(=O)C3=CO2)cc1 (centres undefined)	nt	i	133.8	nt	nt
O=C(CC(c1ccccc1)c1ccccc1)Nc1nn[nH]n1	i	i	i	i	i
O=C(C1=NN(c2ccccc2)C2C(=O)N(c3cccc(Cl)c3)C(=O)C12)c1ccccc1 (centres undefined)	i	i	i	i	28
O=c1[nH]ncc(NCCc2ccccc2)c1Cl	i	i	i	i	i
Cc1ccc(C)c(N(C(=O)c2csnn2)C(C(=O)NC(C)(C)C)c2ccc(C)o2)c1 (centres undefined)	nt	i	i	nt	nt
CCC(C)(C)NC(=O)CN(C(=O)CCC(=O)Nc1nccs1)C1CCCCC1	nt	i	i	nt	nt
COc1cccc(C(=O)CSc2nc3c(C)ccc(C)c3cc2C#N)c1	nt	i	i	nt	nt
CCCC(c1nnnn1C1CCCC1)N(Cc1ccco1)Cc1cc2cc(C)cc(C)c2[nH]c1=O (centres undefined)	nt	i	i	nt	nt
CCC(c1nnnn1C1CCCC1)N(Cc1ccco1)Cc1cc2cc(C)ccc2[nH]c1=O (centres undefined)	nt	69.3	i	nt	nt
O=C(c1ccncc1)N(Cc1nc2ccccc2c(=O)[nH]1)Cc1cccs1	nt	i	i	nt	nt
CN(C)C[C@@H](O)c1ccc(Cl)c2ccccc12	nt	i	47	nt	nt
COc1cccc(/C=N/N2CCN(C3c4ccccc4-c4ccccc43)CC2)c1O	i	65	i	i	i
SMILES	S1P4 antagonist	EP2 mod	EP2 antag	S1P4 agonist	S1P3 antag
COc1cccc(NC(=O)CSc2nc3cc(OC)ccc3cc2C#N)c1	nt	66.6	i	nt	nt
COc1ccc(NC(=S)NCCc2c[nH]c3ccccc23)c(OC)c1	i	i	55	i	i
CC1CCN(S(=O)(=O)N2CCN(CC(O)c3c[nH]c4ccc(F)cc34)CC2)CC1 (centres undefined)	nt	i	i	nt	nt
C[C@H]1CCC/C=C\[C@@H]2C[C@H](OC(=O)CN(C)C)C[C@H]2[C@@H](O)/C=C\C(=O)O1	nt	i	46	nt	nt
Cc1cnc(C(=O)N2CCC[C@H](CNC(=O)c3cccs3)C2)cn1	nt	i	nt	nt	nt
CNc1ncc(C(=O)c2ccc(-c3ccccc3)cc2)s1	i	i	i	i	i
CCOC(=O)c1cc(CC)sc1NC(=O)c1ccc(N2C(=O)CCC2=O)cc1	i	i	i	i	nt
CC1=CN2C(=N)/C(=C/c3ccc([N+](=O)[O-])o3)C(=O)N=C2S1	i	i	104	i	i
O=C1NN(c2ccc(Cl)c(Cl)c2)C(=O)/C1=C/c1cccc(OC(=O)c2cccs2)c1	i	i	i	i	nt
COc1ccc2cc(C#N)c(SCC(=O)OC(C)C)nc2c1	nt	84.1	i	nt	nt
Cc1nnc2n(Cc3ccccc3)c(=O)c3c4c(sc3n12)COC(C(C)C)C4 (centres undefined)	i	64	i	i	nt
COC(=O)c1c(NC(=O)c2cccnc2)sc2c1CCC(C)C2 (centres undefined)	nt	i	i	nt	nt
CN1CC=C(/C=C/C2=Cc3ccccc3OC2)CC1	nt	i	nt	nt	nt
